Mcl1-Bid inh: disrupts binding of human Mcl-1 to Bid peptide; Q07820; TR-FRET Mcl-1/Bid-Dy647 peptide binding, 1536-well; inhibition, % at 21.7 µM; 220,000 compounds, 0.97% hits; AID 1021;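 active = compounds that cut the binding signal by more than half at the single screening dose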;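 note: His-tagged Mcl-1 with europium anti-His antibody binding Bid BH3 peptide; 0% = Mcl-1 plus peptide wells and 100% = peptide-only wells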
Mcl-1 Bim block: disrupts Bim peptide binding to human Mcl-1; Bead-based flow cytometry, Bim peptide-Mcl-1 binding; inhibition, % at 10 µM; 190,000 compounds, 0.1% hits; in the data active = inhibition above about 40%;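 note: 0% = no compound tracer wells and 100% = peptide blocker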
p47phox inh: p47phox (human) inhibition; P14598; p47phox/p22phox peptide binding, fluorescence polarization, 2 h; inhibition, % at 24.7 µM; 220,000 compounds, 0.53% hits; AID 1274;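 active = inhibition above about 30%, limit read from the data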;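 note: 0% = p47phox with labelled peptide and 100% = labelled peptide alone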
Target sequence (P14598 whole entry, looked up): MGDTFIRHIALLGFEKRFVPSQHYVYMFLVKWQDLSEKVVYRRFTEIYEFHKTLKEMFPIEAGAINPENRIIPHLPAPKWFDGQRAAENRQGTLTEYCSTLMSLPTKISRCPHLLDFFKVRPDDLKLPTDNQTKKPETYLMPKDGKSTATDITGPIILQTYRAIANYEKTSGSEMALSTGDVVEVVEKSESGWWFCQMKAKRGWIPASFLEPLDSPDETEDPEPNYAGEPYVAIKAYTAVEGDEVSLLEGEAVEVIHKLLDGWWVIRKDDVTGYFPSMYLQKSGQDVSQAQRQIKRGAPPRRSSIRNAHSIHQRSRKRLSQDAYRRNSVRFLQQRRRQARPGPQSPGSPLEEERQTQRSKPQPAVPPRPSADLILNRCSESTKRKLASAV
Mcl1 Noxa PPI: disrupts binding of human Mcl-1 to Noxa peptide; Q07820; TR-FRET Mcl-1/Noxa peptide binding, 2 h; inhibition, % at 21.7 µM; 220,000 compounds, 1.5% hits;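 active = compounds that cut the protein-peptide binding signal by more than 50% relative to plate controls in a single-dose test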;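 note: His-tagged Mcl-1 with rhodamine Noxa BH3 peptide and terbium anti-His antibody; 0% = Mcl-1 plus Noxa peptide wells and 100% = peptide-only wells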
14-3-3 Bad inh: disrupts binding of bovine 14-3-3 zeta to phospho-Bad peptide. P63103. TR-FRET 14-3-3zeta/Dy647-pBad peptide displacement, 1 h. inhibition, % at 21.7 µM. 220,000 compounds, 0.71% hits;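 active = inhibition above about 70%, limit read from the data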;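 note: 0% = full 14-3-3 plus peptide FRET controls and 100% = background without 14-3-3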
Target sequence (P63103 whole entry, looked up): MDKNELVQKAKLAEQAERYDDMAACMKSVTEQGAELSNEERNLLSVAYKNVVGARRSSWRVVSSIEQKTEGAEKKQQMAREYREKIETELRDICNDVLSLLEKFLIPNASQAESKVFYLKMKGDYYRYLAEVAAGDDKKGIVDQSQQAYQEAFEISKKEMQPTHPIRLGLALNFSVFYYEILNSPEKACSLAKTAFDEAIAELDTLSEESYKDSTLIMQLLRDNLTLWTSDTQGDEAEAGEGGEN
Numbers without * were called inactive; x = no result shown; [ ] = dose if it differs, or a comment. Only some compounds are listed: those with a hit (about 3.2% of all), similar ones and a draw of the others.

SMILES | Mcl1-Bid inh | Mcl-1 Bim block | p47phox inh | Mcl1 Noxa PPI | 14-3-3 Bad inh
C[N+]1(CC(=O)Nc2ccccc2Cl)CCN(C(=O)c2cccs2)CC1 | -15.3 | -6.0 | 93.6* | 15.3 | -1.4
Cc1ccc(-c2sc(C(=O)NN)c(C)c2C#N)cc1 | -51.6 | x | -1.8 | -4.6 | -1.8
Cc1cc(=O)[nH]c(SCC2COC3(CCCCC3)O2)n1 (centres undefined) | 5.3 | 0.0 | -2.2 | 9.5 | 4.8
Cc1nnc(Nc2ccc3c(c2)OCO3)c2ccccc12 | -54.6 | -1.0 | -4.0 | 23.3 | 81.8*[fluorescence artefact?]
Cc1nc2ccc(NC(=O)c3ccc(Cl)c([N+](=O)[O-])c3)cc2s1 | 17.8 | -4.0 | -4.5 | 15.0 | -12.4
Cc1cc(C)cc(NC(=O)Cn2ncn3c(cc4ccccc43)c2=O)c1 | -40.5 | 0.0 | -3.4 | -5.1 | -5.7
O=C(/C=C/c1cccnc1)c1ccc(O)cc1 | -48.5 | x | -9.0 | 85.2* | 0.8
CN(CCOc1ccccc1)C(=O)c1cc([N+](=O)[O-])cc([N+](=O)[O-])c1 | -14.9 | 0.0 | -1.9 | -12.2 | 0.2
CC1CC(C)CN(CC(C)(C)NS(=O)(=O)c2ccccc2)C1 (centres undefined) | 16.9 | 0.0 | 3.8 | 11.0 | 77.2*
Cc1ccc(/C=C/C(=O)Nc2ccc(S(N)(=O)=O)cc2)o1 | -29.7 | -1.0 | 0.3 | 33.2 | -11.3
Cc1nnc(NC(=O)NC(C)N2C(=O)C3C4C=CC(C4)C3C2=O)s1 (centres undefined) | -14.9 | 0.0 | -13.4 | 14.3 | -1.8
CC(Cc1cccs1)NC(=O)Nc1ccc(Cl)c(Cl)c1 (centres undefined) | -8.7 | 1.0 | 1.5 | 1.8 | -3.7
CCOC(=O)C1=C(C)NC2=C(C(=O)CC(C)(C)C2)C1c1ccc(O)c(OCC)c1 (centres undefined) | -136.3 | x | -6.2 | 1.4 | -0.9
CCCC(c1nnnn1Cc1ccccc1)N1CCN(c2ccccc2OC)CC1 (centres undefined) | 0.2 | -5.0 | -1.9 | 20.7 | 83.6*
COc1cccc2[nH]c3c(N4CCc5ccccc5C4)ncnc3c12 | -13.1 | x | -22.1 | 62.0* | -3.6
Cc1cc(C)cc(NC2=NCC(=O)N2Cc2ccccc2)c1 | -25.0 | 0.0 | -15.3 | -10.6 | 72.3*
Cc1nc(Nc2cccc(C(C)O)c2)c2nnn(Cc3ccccc3F)c2n1 (centres undefined) | -12.6 | 0.0 | -0.9 | 10.1 | -0.5
CCn1c(C)cc(/C=C2\NC(=O)N(Cc3ccc(Cl)cc3)C2=O)c1C | 90.1* | 0.0 | -5.4 | 82.7* | 23.4
COc1nc(C)nc(NC(=O)NS(=O)(=O)c2ccc(C)cc2)n1 | -12.3 | -5.0 | -9.9 | 65.2* | 3.9
CCOC(=O)c1c(NC(C)=O)sc2c(O)c(Br)cc(Br)c12 | -14.6 | -3.0 | 14.0 | 84.5* | 7.0
CCOc1ccc(-n2c(SCC(=O)Nc3ccc(CC)cc3)nc3n[nH]c(C)c3c2=N)cc1 | 58.9* | 2.0 | 17.2 | 58.7* | 24.6
O=C(CNc1ccccc1OC(F)F)N1CCc2ccccc21 | -10.0 | 0.0 | -5.8 | 5.6 | -5.1
CCOc1ccc(-c2nnc(-c3ccccc3)n2-c2ccccc2)cc1 | 61.4* | 3.0 | 23.1 | -122.0 | x
CCCC(=O)Nc1cc(=O)n(C)c(=O)n1C | 0.0 | -2.0 | 60.1* | -6.5 | 11.8
COc1ccc(C(=O)NC(=S)Nc2ccc(Cc3ccncc3)cc2)cc1 | -34.7 | 0.0 | -20.5 | 15.4 | 80.7*
SMILES | Mcl1-Bid inh | Mcl-1 Bim block | p47phox inh | Mcl1 Noxa PPI | 14-3-3 Bad inh
CCC12CC3CC(C1)CC(C(=O)NNC(N)=O)(C3)C2 | -20.8 | x | -7.5 | 3.2 | -11.1
Cc1ccc(NC(=S)NNc2ccc([N+](=O)[O-])cc2S(=O)(=O)Nc2ccccc2C(=O)O)cc1C | 45.1 | -4.0 | 8.5 | 87.3* | 0.2
O=C1Nc2ccc(F)cc2C12Nc1ccccc1-c1nnc(SCc3ccccc3F)nc1O2 (centres undefined) | -1.1 | -2.0 | 43.2* | 21.9 | x
CC(C)(C)c1cc(NCc2ccccn2)n2ncc(-c3ccc(Cl)cc3)c2n1 | -74.5 | x | -6.5 | -79.4 | -6.3
Cc1sc2cc3c(c(C(=O)c4ccccc4)[n+]2c1C)-c1cccc2cccc-3c12 | -24.7 | 1.0 | 36.9* | 23.2 | -22.3
CC(=O)c1ccc(NC(=O)C(=O)c2cn(CC(=O)N3CCCCC3)c3ccccc23)cc1 | -8.0 | 4.0 | -14.7 | 0.3 | 9.7
O=C(c1ccc(Cl)cc1)n1c(NCc2ccccc2)n[nH]c1=S | -48.3 | -4.0 | -7.3 | -5.4 | 82.5*
CCN=C1NN=C(c2cc(C)n(CCc3ccccc3)c2C)CS1 | 7.9 | 3.0 | 13.8 | 39.0 | 92.0*
O=C(Cc1cccs1)Nc1ccc(S(=O)(=O)N2CCCC2)cc1 | -19.5 | 0.0 | -5.4 | 62.6* | 33.4
Cc1ccc(C)c(C(=O)COC(=O)c2ccccc2N2C(=O)C3C4CCC(C4)C3C2=O)c1 (centres undefined) | 1.9 | -2.0 | -11.9 | 4.8 | 10.6
CC(Nc1ccc(Cl)cc1)C(=O)NN (centres undefined) | -28.8 | x | -2.7 | 1.4 | -4.4
CC12CN(C(=O)c3ccccc3Br)CC(C)(CN(C(=O)c3ccccc3Br)C1)C2=O | -12.5 | x | -2.5 | 0.0 | -5.3
CCOCCCNC(=O)c1ccc(Cn2c(=S)[nH]c3c([nH]c4ccc(OC)cc43)c2=O)cc1 | -27.4 | 3.0 | -3.8 | 56.2* | -4.6
CC1CCc2c(sc3nc(SCC(=O)NCc4ccco4)nc(N)c23)C1 (centres undefined) | -39.4 | 0.0 | -10.5 | 22.5 | -11.8
Cc1nnc2n(c1=O)C(CS(=O)(=O)c1ccc3ccccc3c1)CS2 (centres undefined) | -24.2 | -2.0 | -8.6 | -8.3 | -4.3
S=c1[nH]nc(-c2cccc(Cl)c2)n1/N=C/c1ccc(-c2ccccc2Br)o1 | 45.6 | x | -16.5 | 72.3* | 17.0
COc1ccccc1N1CCN(CC(=O)c2c(C)[nH]c3ccccc23)CC1 | 75.7* | -2.0 | -12.6 | -8.5 | -10.8
CCc1c(C)sc(NC(=O)CC#N)c1C#N | -80.7 | 1.0 | -48.0 | 61.8* | -3.9
C/C(=C\c1ccco1)C1C(C#N)=C(N)Oc2n[nH]c(-c3ccc(C)cc3)c21 (centres undefined) | -46.7 | 0.0 | -27.3 | 34.4 | -0.2
Cc1ccc(S(=O)(=O)NC(=O)Nc2cccc(C)n2)cc1 | -6.2 | x | -5.8 | -9.1 | 0.3
COc1ccc(-c2csc(NC(=S)NC(=O)/C=C/c3ccco3)n2)cc1OC | 69.7* | -6.0 | 1.6 | 52.1* | 20.7
COc1ccc(C2OC(=O)CC2C(=O)NCc2ccc(Cl)cc2)cc1OC (centres undefined) | -32.5 | 1.0 | -10.8 | 6.3 | -8.9
NS(=O)(=O)c1cc(C(=O)N=Nc2c(O)[nH]c3ccccc23)ccc1Cl | -1.1 | x | -13.5 | 51.0* | 5.3
NC1=C(Br)C(=O)c2ccccc2C1=O | 1.9 | x | 6.0 | 7.3 | 2.2
Oc1ccc(-c2cn3c(n2)SCC3)cc1 | -105.1 | 0.0 | -7.7 | 22.9 | 49.2
CCN(CC)C(=O)c1sc2nc(N3CCOCC3)c3c(c2c1N)CCCC3 | -24.7 | -1.0 | -6.7 | 58.6* | 10.2
COc1cc(NS(=O)(=O)c2ccc(NC(=S)NC(=O)c3ccco3)cc2)ncn1 | -37.0 | 0.0 | -7.5 | -0.3 | -7.4
O=C(c1ccccc1)N1CCN(C(=O)c2ccc([N+](=O)[O-])cc2)CC1 | 9.9 | -3.0 | -7.0 | 54.2* | -3.8

Screening data from PubChem BioAssay.
